The values that follow come from PubChem BioAssay (Tox21).

Test [1] can be described thus: A CellTox Green Cytotoxicity Assay to monitor cytotoxicity in HepG2 cells - 16 hour (AID 1224876). Note: nearly all actives have a fitted effect of over 45% in size. An outline of the steps: (§1)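 Nonlytic assay: viable cells exclude the dye, so fluorescence scales with cell death. HepG2 at 600 cells/well, compounds added after 5 h, signal read across 40 h.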
The nature of test [2]: qHTS RealTime-Glo MT Cell Viability Assay in HepG2 cells - 32 hour (AID 1224877). Note: nearly all actives have a fitted effect of over 55% in size. The essentials: (§2)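 Viability was tracked continuously by NanoLuc luminescence from prosubstrate reduced by living HepG2 cells, at successive time points over 40 h of compound exposure. Cells with reagent were preincubated 5 h at 37 °C before compound addition.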
A general note: qHTS replaces the single test concentration by a dilution series.

Test [3] is described as follows: A CellTox Green Cytotoxicity Assay to monitor cytotoxicity in HepG2 cells - 24 hour (AID 1224878). Note: nearly all actives have a fitted effect of over 45% in size. An outline of the steps:
as §1

The nature of test [4]: A CellTox Green Cytotoxicity Assay to monitor cytotoxicity in HepG2 cells - 40 hour (AID 1224879). Note: nearly all actives have a fitted effect of over 40% in size. The essentials:
as §1

A short description of test [5]: qHTS RealTime-Glo MT Cell Viability Assay in HEK293 cells - 0 hour (AID 1224880). Note: top concentration of the series differs between compounds; nearly all actives have a fitted effect of over 45% in size. The essentials: (§3)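 Tox21 screen in HEK293 using RealTime-Glo MT chemistry, with cells and reagent co-dispensed. Luminescence proportional to viable cell number was captured at intervals during 40 h compound exposure at 37 C.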
Test [6] is described as follows: A CellTox Green Cytotoxicity Assay to monitor cytotoxicity in HEK293 cells - 32 hour (AID 1224881). Note: nearly all actives have a fitted effect of over 40% in size. The essentials:
(§4)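 Seeding of HEK293 cells together with cytotoxicity dye preceded a 5 h incubation at 37 C/5% CO2. Test compounds in DMSO were then added and fluorescence monitored across 40 h.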

Test [7] is described as follows: A CellTox Green Cytotoxicity Assay to monitor cytotoxicity in HepG2 cells - 0 hour (AID 1224882). Note: nearly all actives have a fitted effect of over 35% in size. An outline of the steps: as §1
A short description of test [8]: A CellTox Green Cytotoxicity Assay to monitor cytotoxicity in HepG2 cells - 32 hour (AID 1224883). Note: nearly all actives have a fitted effect of over 50% in size. The essentials:
as §1

A short description of test [9]: A CellTox Green Cytotoxicity Assay to monitor cytotoxicity in HEK293 cells - 8 hour (AID 1224884). Note: nearly all actives have a fitted effect of over 35% in size. An outline of the steps: as §4
Test [10] can be described thus: qHTS RealTime-Glo MT Cell Viability Assay in HepG2 cells - 16 hour (AID 1224885). Note: nearly all actives have a fitted effect of over 50% in size. The essentials: as §2
Test [11] in a line: qHTS RealTime-Glo MT Cell Viability Assay in HEK293 cells - 24 hour (AID 1224886). Note: nearly all actives have a fitted effect of over 50% in size. Note: potency is the fitted concentration of half-maximal effect. The essentials: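 Viability tracked continuously by luminescence as live cells reduce a prosubstrate for NanoLuc; HEK293 cells preincubated 5 h, compound-treated at 37 C, and read at 0, 8, 16, 24, 32 and 40 h.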
Test [12] in a line: qHTS RealTime-Glo MT Cell Viability Assay in HEK293 cells - 8 hour (AID 1224887). Note: nearly all actives have a fitted effect of over 50% in size. Note: potency is the fitted concentration of half-maximal effect. An outline of the steps: as §3
A short description of test [13]: A CellTox Green Cytotoxicity Assay to monitor cytotoxicity in HEK293 cells - 16 hour (AID 1224888). Note: nearly all actives have a fitted effect of over 35% in size. An outline of the steps:
as §4

Test [14] can be described thus: qHTS RealTime-Glo MT Cell Viability Assay in HepG2 cells - 0 hour (AID 1224889). Note: nearly all actives have a fitted effect of over 50% in size. The essentials:
as §2

Test [15] can be described thus: A CellTox Green Cytotoxicity Assay to monitor cytotoxicity in HepG2 cells - 8 hour (AID 1224890). Note: nearly all actives have a fitted effect of over 45% in size. An outline of the steps:
as §1

A short description of test [16]: qHTS assay to identify small molecule antagonists of the estrogen receptor alpha (ER-alpha) signaling pathway using the BG1 cell line in the presence of 0.1 nM 17-beta-estradiol - cell viability counter screen (AID 1259241). Note: nearly all actives have a fitted effect of over 40% in size. The essentials:
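VM7Luc4E2 cells (endogenous full-length ER-alpha, 4xERE-luciferase), cultured 5 days in charcoal-stripped serum, exposed to compounds with 0.1 nM 17beta-estradiol (final) for 22 hr at 37C. Viability read in same wells as live-cell protease fluorescence after 30 min.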

The nature of test [17]: qHTS assay to identify small molecule antagonists of the androgen receptor (AR) signaling pathway using the MDA cell line in the presence of 0.5 nM R1881 - cell viability counter screen (AID 1259242). Note: nearly all actives have a fitted effect of over 45% in size. The essentials:
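R1881 at 0.5 nM final stimulated MDA-kb2 cells during 16 hr compound treatment at 37C. Cytotoxicity read: CellTiter-Fluor fluorescence after 30 min.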

The target of test [18] is Androgen receptor (Homo sapiens) (UniProt P10275). Description: qHTS assay to identify small molecule antagonists of the androgen receptor (AR) signaling pathway using the MDA cell line in the presence of 0.5 nM R1881 (AID 1259243). Note: nearly all actives have a fitted effect of over 50% in size. The essentials:
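We exposed MDA-kb2 cells to compounds under 0.5 nM R1881 stimulation for 16 hr at 37C and quantified MMTV-driven luciferase by luminescence.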

In test [19] the target is Estrogen receptor (Homo sapiens) (UniProt P03372). Kind of test: qHTS assay to identify small molecule antagonists of the estrogen receptor alpha (ER-alpha) signaling pathway using the BG1 cell line in the presence of 0.1 nM 17-beta-estradiol (AID 1259244). Note: nearly all actives have a fitted effect of over 50% in size. Note: potency is the fitted concentration of half-maximal effect. An outline of the steps:
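VM7Luc4E2; 4xERE-luciferase; 0.1 nM E2 final; 22 h co-incubation, 37C; ONE-Glo luminescence after 30 min at room temperature.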

Test [20] is described as follows: qHTS assay to identify small molecule phospholipidosis (PLD) inducers (AID 1259344; active = well fitted curve in the direction sought with a large enough effect; an effect the other way counts as inactive or inconclusive). An outline of the steps:
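Quantitative HTS in HepG2: compound plus LipidTOX Red dye for 24 h, paraformaldehyde fixation with Hoechst 33342, widefield high-content imaging; amiodarone as positive and DMSO as negative control.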

A number with no mark means an inactive call. Results filed as inconclusive are left out. Activity calls are given as the source filed them. Unless noted, calls come from the whole dose curve; as a rule, active = well fitted curve in the direction sought with a large enough effect in the repeat runs; inconclusive = weak or mixed curves; inactive = no such curve, though single readings can be large; an effect the other way counts as inactive or inconclusive.

Androgen receptor (Homo sapiens), sequence (P10275 whole entry, looked up): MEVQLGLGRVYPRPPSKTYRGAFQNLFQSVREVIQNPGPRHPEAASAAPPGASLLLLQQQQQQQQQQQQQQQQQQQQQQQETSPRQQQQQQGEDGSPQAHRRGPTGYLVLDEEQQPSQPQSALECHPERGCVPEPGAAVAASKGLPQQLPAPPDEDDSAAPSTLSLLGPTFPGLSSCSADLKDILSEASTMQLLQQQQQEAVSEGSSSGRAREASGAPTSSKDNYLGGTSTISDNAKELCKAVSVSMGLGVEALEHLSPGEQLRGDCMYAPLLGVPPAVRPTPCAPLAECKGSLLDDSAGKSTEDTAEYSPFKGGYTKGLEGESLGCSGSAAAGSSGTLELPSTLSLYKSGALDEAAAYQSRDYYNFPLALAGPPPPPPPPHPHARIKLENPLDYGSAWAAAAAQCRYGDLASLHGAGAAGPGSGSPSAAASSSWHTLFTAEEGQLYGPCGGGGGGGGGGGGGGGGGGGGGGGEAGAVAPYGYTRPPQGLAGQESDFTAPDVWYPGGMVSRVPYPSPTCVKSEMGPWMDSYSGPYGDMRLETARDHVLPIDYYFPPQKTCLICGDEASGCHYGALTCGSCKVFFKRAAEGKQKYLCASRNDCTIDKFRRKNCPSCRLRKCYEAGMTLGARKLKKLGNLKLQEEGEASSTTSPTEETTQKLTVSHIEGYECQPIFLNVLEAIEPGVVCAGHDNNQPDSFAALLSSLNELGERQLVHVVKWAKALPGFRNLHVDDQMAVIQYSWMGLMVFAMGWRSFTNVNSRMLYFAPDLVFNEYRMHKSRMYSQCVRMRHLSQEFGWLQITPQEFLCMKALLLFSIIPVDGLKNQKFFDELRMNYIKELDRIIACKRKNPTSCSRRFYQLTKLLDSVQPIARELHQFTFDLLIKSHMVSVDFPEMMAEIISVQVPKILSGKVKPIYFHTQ
Estrogen receptor (Homo sapiens), sequence (P03372 whole entry, looked up): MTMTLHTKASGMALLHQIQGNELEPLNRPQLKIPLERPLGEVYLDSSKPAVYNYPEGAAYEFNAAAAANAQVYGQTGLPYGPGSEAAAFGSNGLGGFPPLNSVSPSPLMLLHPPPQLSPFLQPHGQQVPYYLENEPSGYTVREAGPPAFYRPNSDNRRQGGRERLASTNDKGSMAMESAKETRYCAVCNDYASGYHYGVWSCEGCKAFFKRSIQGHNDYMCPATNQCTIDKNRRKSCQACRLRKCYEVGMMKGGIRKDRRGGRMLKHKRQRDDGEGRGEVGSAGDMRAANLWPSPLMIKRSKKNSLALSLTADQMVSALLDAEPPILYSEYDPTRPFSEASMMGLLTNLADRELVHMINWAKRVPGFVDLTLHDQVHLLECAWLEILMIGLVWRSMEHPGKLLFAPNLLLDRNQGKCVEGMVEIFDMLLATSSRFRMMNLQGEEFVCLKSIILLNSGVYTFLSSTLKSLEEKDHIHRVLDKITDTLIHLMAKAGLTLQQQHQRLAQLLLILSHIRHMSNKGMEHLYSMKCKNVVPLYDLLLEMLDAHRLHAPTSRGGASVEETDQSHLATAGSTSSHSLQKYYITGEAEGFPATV

Turning to `C=CCOCC(O)CCl` (configuration not stated), the Potency result in test [1], in test [3], in [4], in [6], in [7] and in test [8] was “inactive” in each case. The Potency entry in test [9], in test [11], in test [12], in test [13], in test [14] and in [15] was “inactive” throughout. The Potency result in test [16], in [17] and in test [19] was “inactive” in each case. For the same compound, the outcome in test [2], in test [5], in test [10] and in test [18] was inactive.

On to `COC(=O)CCC(=O)O`, for which the Potency result in test [1], in test [3], in test [4], in test [6], in [7] and in test [8] was “inactive” throughout. Further, the Potency entry in test [9], in test [11], in test [12], in test [13], in test [14] and in [15] was “inactive” throughout. Further, in test [16], the Potency result was “inactive”. The compound was called inactive in test [2], in test [5] and in [10].

Turning to `CCC(C)(C)C1CCC(=O)CC1`, the Potency entry in test [1], in [3], in test [4], in test [6], in test [7] and in [8] was “inactive” each time. Besides, the Potency result in test [9], in test [11], in [12], in test [13], in test [14] and in test [15] was “inactive” in each case. Besides, the Potency result in test [16], in test [17] and in [19] was “inactive” throughout. Moreover, the result in test [2], in test [5], in test [10] and in test [18] was inactive.

Regarding `C[CH2][Ge]([Cl])([CH2]C)[CH2]C`, the Potency result in [1], in [3], in test [4], in test [6], in [7] and in test [8] was “inactive” throughout. In addition, the Potency entry in [9], in test [11], in test [12], in test [13], in test [14] and in [15] was “inactive” throughout. Moreover, the Potency result in test [16] and in test [17] was “inactive” in each case. The outcome in test [2], in [5] and in [10] was inactive.

For `CC1(N)CCC(C(C)(C)N)CC1` (configuration not stated), the Potency entry in test [1], in test [3], in test [4], in [6], in [7] and in [8] was “inactive” each time. The Potency result in test [9], in test [11], in test [12], in test [13], in test [14] and in test [15] was “inactive” each time. The Potency entry in test [16] and in [17] was “inactive” each time. Moreover, the compound was called inactive in [2], in [5] and in [10].

Regarding `SCCSCCS`, the Potency result in test [1], in test [3], in [4], in test [6], in test [7] and in test [8] was “inactive” each time. Further, the Potency entry in test [9], in test [11], in test [12], in test [13], in test [14] and in [15] was “inactive” each time. Also, the Potency result in [16] and in test [17] was “inactive” each time. Moreover, the call in test [2], in test [5] and in [10] was inactive.

Regarding `Cc1nc2n(c(=O)c1CCN1CCC(C(=O)c3ccc(F)cc3)CC1)CCS2`, the Potency entry in test [1], in test [3], in [4], in test [6], in test [7] and in test [8] was “inactive” each time. For the same compound, the Potency result in test [9], in [13], in test [14], in test [15], in test [16] and in test [17] was “inactive” throughout. Besides, the result in [2], in test [5], in test [10] and in test [18] was inactive. Also, the Potency was 5.35 µM (active) in test [11], 6.74 µM (active) in test [12] and 23.7 µM (active) in test [19].

Turning to `COc1ccc(/C=N/NC(=O)c2ccncc2)cc1OC`, the Potency result in [1], in test [3], in [4], in [6], in test [7] and in test [8] was “inactive” each time. Moreover, the Potency entry in test [9], in test [11], in test [12], in [13], in test [14] and in test [15] was “inactive” throughout. The Potency entry in [16] and in test [17] was “inactive” throughout. For the same compound, the compound was called inactive in test [2], in [5], in test [10], in [18] and in test [20].

On to `COc1ccc(OC)c(NC(=O)CC(C)=O)c1`, for which the Potency result in test [1], in test [3], in test [4], in [6], in test [7] and in test [8] was “inactive” each time. Moreover, the Potency entry in test [9], in test [11], in test [12], in test [13], in test [14] and in test [15] was “inactive” in each case. Moreover, the call in test [2], in test [5] and in test [10] was inactive.

Turning to `CCCCC(=O)N(C)C`, the Potency entry in test [1], in test [3], in test [4], in [6], in test [7] and in test [8] was “inactive” each time. For the same compound, the Potency entry in [9], in [11], in test [12], in [13], in [14] and in test [15] was “inactive” throughout. In [16], the Potency result is “inactive”. In addition, the outcome in test [2], in [5] and in [10] was inactive.

As for `O=S(=O)(O)CCO`, the Potency entry in test [1], in [3], in test [4], in test [6], in test [7] and in [8] was “inactive” in each case. The Potency entry in test [9], in test [11], in [12], in [13], in test [14] and in test [15] was “inactive” in each case. Besides, the Potency result in test [16] and in test [17] was “inactive” in each case. Further, the compound was called inactive in test [2], in [5] and in test [10].

For the compound `NCCc1ccn[nH]1`, the Potency result in [1], in test [3], in test [4], in [6], in [7] and in test [8] was “inactive” in each case. Moreover, the Potency entry in test [9], in [11], in test [12], in [13], in test [14] and in test [15] was “inactive” in each case. Further, the Potency result in test [16], in [17] and in test [19] was “inactive” in each case. The result in [2], in [5], in test [10], in test [18] and in test [20] was inactive.

As for `CC(C)=CC(C)(C)C`, the Potency result in test [1], in test [3], in test [4], in test [6], in test [7] and in test [8] was “inactive” in each case. The Potency result in test [9], in [11], in test [12], in [13], in [14] and in test [15] was “inactive” each time. The Potency entry in test [16] and in test [17] was “inactive” in each case. For the same compound, the compound was called inactive in [2], in [5] and in test [10].

On to `O=C(O)c1ccccc1C(=O)Nc1ccc(S(=O)(=O)Nc2nccs2)cc1`, for which the Potency entry in [1], in test [3], in test [4], in test [6], in test [7] and in test [8] was “inactive” each time. The Potency entry in test [9], in test [11], in [12], in [13], in [14] and in test [15] was “inactive” in each case. Besides, the Potency entry in test [16] and in test [17] was “inactive” each time. For the same compound, the result in test [2], in [5], in test [10], in test [18] and in test [20] was inactive.
